The full data set covers some 6,500 targets. This sample favours those with a hit. About 2% of all pairs of compound and target were hits.

The text below walks through data of the supplement of paper PMC11006884.

Compound in the assay: COC(=O)C#Cc1ccccc1 [methyl 3-phenylpropiolate]
The experiment in a line: log2 ratio of iodoacetamide-alkyne labeling of the cysteine site, DMSO over compound (competition); higher = stronger covalent engagement of the cysteine by the compound, active = 1 or more. The settings on record: 500 µM; treatment time 1 h; system: HEK293T cell lysate. In short, it runs like this:
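Electrophile (500 µM) or vehicle was added to HEK293T lysate (2 mg/mL) for 1 h at ambient temperature before iodoacetamide alkyne labelling (1 h) and click coupling to sCIP-TMT reagents. After pooling, overnight trypsin digestion at 37 °C, streptavidin enrichment and acid elution, peptides were measured by Orbitrap Eclipse LC-MS/MS with FAIMS and quantified in FragPipe. Each cysteine's log2 competition ratio compares mean control-channel with mean compound-channel reporter intensity, control over compound. Data came from duplicate channels across three replicates, excluding cysteines quantified in only one replicate.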
In the case of CEP135 C316 (UniProt Q66GS9), the “log2 ratio of iodoacetamide-alkyne labeling” value (shortened to “log2 ratio”) is 0.0231 (inactive). To MTHFD1L C778 (UniProt Q6UB35) belongs 1.1 (active); to ISCA2 C144 (UniProt Q86U28), 1.59 (active).

For the target CCT7 C29 (UniProt Q99832), the “log2 ratio” value is 1.51 (active). To CPNE1 C53 (UniProt Q99829) belongs -0.0731 (inactive). To UniProt Q96L50_C246 belongs 0.109 (inactive); to PBK C112 (UniProt Q96KB5), 0.35 (inactive). Turning to HEATR6 C360 (UniProt Q6AI08), the “log2 ratio” value is 0.657 (inactive). Next, UniProt Q9BSH4_C256: -0.207 (inactive). To UBR1 C1603 (UniProt Q8IWV7) belongs 0.433 (inactive). Next, IRF2BP2 C16 (UniProt Q7Z5L9): 0.113 (inactive); DNAJB14 C77 (UniProt Q8TBM8): 1.08 (active); UniProt Q6ZS17_C1137: 0.0366 (inactive). Regarding PTCD3 C642 (UniProt Q96EY7), the “log2 ratio” value is 0.535 (inactive). Regarding EHMT2 C617 (UniProt Q96KQ7), the “log2 ratio” value was 0.759 (inactive). Next, MMS19 C549 (UniProt Q96T76): 1.36 (active). With NCAPG C751 (UniProt Q9BPX3), the “log2 ratio” value was 0.416 (inactive). Next, UniProt Q5VSL9_C418: 1.22 (active); UniProt Q8NB37_C154: 0.389 (inactive); USP9X C1061 (UniProt Q93008): 0.0678 (inactive). Take FBXO30 C317 (UniProt Q8TB52): the “log2 ratio” value was 0.564 (inactive).

For the target ANKHD1 C777 (UniProt Q8IWZ3), the “log2 ratio” value is 0.251 (inactive).

For the target MACROD1 C199 (UniProt Q9BQ69), the “log2 ratio” value is -0.0967 (inactive).
